From ChEMBL document CHEMBL4513216, “Probing the Open Global Health Chemical Diversity Library for Multistage-Active Starting Points for Next-Generation Antimalarials” (ACS Infect Dis, 2020)
Out of some 69,000 compounds screened, about 8,600 (12%) showed an effect of 50% or more. The sample as a whole holds a higher share of strong results than the screen did.

System: Plasmodium berghei
Assay: Screen against P. berghei liver stage (PbLuc), transformed with Luciferase, at 10uM
Format: functional, HepG2
Conditions: tested at 10 uM

Row | SMILES | INHIBITION
1 | COCCc1nnc(NC(=O)Cc2ccccc2Cl)o1 | 35.1%
2 | COc1cccc([C@H]2CN(C(=O)c3noc4c3CCCC4)C[C@@H]2N)c1 | 31.4%
3 | COc1cccc(CN(C)CC2=Nc3ccccc3S(=O)(=O)N2)c1 | 69.7%
4 | CN(C)[C@@H]1CN(C(=O)Cc2cccs2)[C@@H]2CCCO[C@H]12 | 24.6%
5 | CCCNC(=O)c1ncn2c1CN(CC(C)C)S(=O)(=O)c1ccccc1-2 | 57.9%
6 | CCN(Cc1ccc2c(c1)OCCO2)C(=O)c1ccc(C)[nH]c1=O | -4.43%
7 | O=C(c1cc[nH]n1)N1CCc2onc(COc3cccnc3)c2C1 | 67.2%
8 | O=C(COCC1CCCO1)N1CCCN(Cc2ccccc2F)CC1 (stereo not given) | 53%
9 | CC(C)=CCN1C[C@@H]2CC[C@H]1CN(C(=O)CCc1nnc(C)[nH]1)C2 | 41.2%
10 | O=S(=O)(NCc1ccc(S(=O)(=O)N2CCCC2)s1)c1cc(Cl)cc(Cl)c1 | 40.6%
11 | CCCN(Cc1ccc(C#N)cc1)Cc1nnsc1Cl | 52%
12 | O=C(CN1CC(n2cccn2)C1)NCCC1=CCCCC1 | -77.3%
13 | CCn1ncc2c1C(COCC1CC1)N(Cc1cnn(C)c1)CC2 (stereo not given) | -44.2%
14 | CCCc1nc(Cn2c(=O)n(C)c3ccccc32)no1 | 29.4%
15 | FC(F)(F)CCc1ccnc(NCc2csc(N3CCOCC3)n2)n1 | 69%
16 | Cc1cccc(CN2CCc3ncnc(NC4CCC4)c3CC2)n1 | -24.8%
17 | CCn1c(C2CCN(C(=O)c3cc(CC(C)C)on3)CC2)nn(C)c1=O | 21.8%
18 | Cc1nc(C)n(CCC(=O)NCC2CCCOC2)n1 (stereo not given) | 26.55%
19 | Cc1noc(C)c1CN1C[C@H]2CC[C@@H](C1)N(Cc1cc(F)cc(F)c1)C2 | 0.818%
20 | Cc1noc(-c2ccnc(N3CCN(C4CCOCC4)CC3)c2)n1 | 10.7%
21 | CC(NC(=O)CN(C)C(C)C)c1ccc(Oc2cccnc2)c(F)c1 (stereo not given) | 23.5%
22 | Cc1cc(=O)n(CCNS(=O)(=O)c2ccccc2)cn1 | 31.3%

Row | SMILES | INHIBITION
23 | c1ccc(Cn2cncn2)c(CNCC2CNc3ccnn3C2)c1 (stereo not given) | 36.4%
24 | c1ccc2c(c1)CCN(c1ncnc3sc4c(c13)CCNC4)C2 | 38.2%
25 | Cc1nccn1CCC1CCCCN1C(=O)c1ccc2nonc2c1 (stereo not given) | -17.5%
26 | CCOCC(O)CN1CCN(C(=O)c2cc(C)ccc2F)CC1 (stereo not given) | -59.4%
27 | CCC[C@@H]1CN(c2ncnc3sccc23)C[C@H]1NS(C)(=O)=O | 27.2%
28 | Cc1nnc([C@@H]2CC[C@@H]3[C@@H](CCN3S(=O)(=O)c3cccnc3)O2)o1 | 14.2%
29 | O=C(COCC1CC[C@H]2[C@H](CCN2c2ncccn2)O1)N1CCCC1 (stereo not given in full) | 7.31%
30 | O=C(c1ccco1)N1CCCC2(CCN(CCN3CCCC3)C2=O)C1 (stereo not given) | 58.5%
31 | Cc1cc(C)n(CC2CCCN2C(=O)c2ccc3nncn3c2)n1 (stereo not given) | -54.6%
32 | CN(C)CCNc1ccc(-c2nc(COc3ccccc3)no2)cn1 | 56.5%
33 | CN(C)S(=O)(=O)N1CCN(C(=O)c2cc(-c3ccccc3)[nH]n2)CC1 | 18.5%
34 | Cc1ncc(CN2CCCC2)c2cc(C(=O)c3ccc(Br)cc3)oc12 | 44.5%
35 | CCn1c(Cn2cncn2)nnc1C1CCN(CCN)CC1 | 43.8%
36 | CCc1ccc2c(c1)C(CCNC(=O)Cc1cccc(F)c1)C(=O)N2 (stereo not given) | 37.8%
37 | CC(C)c1nnc(NC(=O)CCC(=O)NCC2CCCO2)s1 (stereo not given) | 52.5%
38 | COc1c(C2CCCN2Cc2cccc(C(N)=O)c2)c(C)nn1C (stereo not given) | -11.4%
39 | Cn1cncc1C(=O)N1C[C@@H]2CCN(c3cnccn3)C[C@@H]2C1 | 56.6%
40 | O=C(NCc1nncn1C1CC1)c1cccnc1Oc1ccccc1 | 25.6%
41 | COc1cc(C(=O)NCC2CCCO2)nc2c(C)cc(F)cc12 (stereo not given) | -14.8%
42 | Cc1cc(C2CCN(S(=O)(=O)N(C)C)CC2)ccn1 | 9.05%
43 | CC(=O)N1CCN(C(=O)NCc2ccccc2Cn2cncn2)CC1 | -56.4%
44 | COc1cccc(CCC(=O)N2CCN(Cc3noc(C)n3)CC2)c1 | -30.7%

Row | SMILES | INHIBITION
45 | Cc1cnn(CC(C)NCc2ccc(S(C)(=O)=O)cc2)c1 (stereo not given) | 56.3%
46 | CCOCCOCc1cccc(CNc2cncc(-n3cccn3)n2)c1 | 24.2%
47 | CC(C)c1ncncc1C(=O)NCCN1CCCCC1C (stereo not given) | 36.9%
48 | Cn1nccc1C(=O)N1CCC(c2ncc(Cl)cc2S(C)(=O)=O)CC1 | 30.4%
49 | COc1ccc(-n2nnc(C(=O)O)c2-c2ccccn2)cc1 | 32.2%
50 | CCc1noc(C2CCCCN2C(=O)c2ccc(C)o2)n1 (stereo not given) | 45.8%
51 | Cn1cnc2c1C(C(=O)N1CCCO1)N(C(=O)c1ccccc1)CC2 (stereo not given) | 70.4%
52 | Cc1cc(C)c2[nH]c(C(=O)NCCN3CCOC3=O)c(C)c2c1 | 24%
53 | CC(=O)N1CCN(C(=O)Nc2ccc(Cl)cc2)[C@H]2CS(=O)(=O)C[C@H]21 | 12.6%
54 | COCC(=O)N1CCC(C)(c2cc(O)[nH]n2)CC1 | 23.9%
55 | O=C(Cc1ccsc1)N1CCCCC1c1ccn2ccnc2n1 (stereo not given) | 47.1%
56 | Cc1noc(C)c1-c1nc(N(C)CCN(C)C)ncc1-c1cnccn1 | 2.71%
57 | COc1cccc(C2=CCN(CCN3CCCC3=O)CC2)c1 | 51.7%
58 | CCN1CCCC(O)(c2nc(C)c(CCOc3ccccc3F)s2)CC1 (stereo not given) | 7.52%
59 | CCS(=O)(=O)N1CCC2(CCCN(Cc3ccc(F)c(F)c3)C2=O)C1 (stereo not given) | 39.4%
60 | Cn1cc(C2COC3(CCN(C(=O)c4cccn4C)CC3)C2)cn1 (stereo not given) | 36.9%
61 | CN(Cc1cnn(C)c1)C(=O)C(c1ccccc1)N1CCSCC1 (stereo not given) | -13.4%
62 | CN1CCN(c2ncnc3c2CCN(S(=O)(=O)C2CC2)CC3)CC1 | 29.4%
63 | CC(C)c1n[nH]c(C(=O)Nc2ccncc2)c1Br | 77.6%
64 | CCN1CCC(CNC(=O)C2(c3cccc(C)c3)CCCCC2)CC1 | -3.2%
65 | Cc1noc(C)c1-c1cc(CCC2CN(C(=O)CN)CCO2)ncn1 (stereo not given) | -7.005%
66 | COCCCN1C(=O)CC[C@H]2CN(Cc3ncc[nH]3)CC[C@H]21 | 38.8%

Row | SMILES | INHIBITION
67 | Cc1ccc(CN2CCOCC3(C2)CN(c2ccc(C)s2)C(=O)CO3)o1 (stereo not given) | 64.2%
68 | Cc1nc(CN(C)C2CCN(Cc3cccc(F)c3)C2)no1 (stereo not given) | 17.5%
69 | COc1ccc(Cl)cc1S(=O)(=O)N(C)CC(=O)Nc1cccnc1 | 33.4%
70 | CN1CCN(CC(C)(C)C)CC1CCO (stereo not given) | -1.26%
71 | CNc1ncc(CN(C)C(=O)[C@@]23CNC[C@@H]2CN(C(=O)C2CC2)C3)cn1 | -149%
72 | O=C1CCc2cc(S(=O)(=O)NC(=O)c3ccc4c(c3)COC4)ccc2N1 | 62.9%
73 | Cn1ccc2ccnc(CC3CN(C(=O)c4cscn4)C3)c21 | 3.91%
74 | Cn1c(NCC(O)c2ccc(F)c(F)c2)c(C#N)c(=O)n(C)c1=O (stereo not given) | -52.5%
75 | Cc1nc(COc2ccc(OCC(N)=O)cc2)oc1C | -120%
76 | COc1ncc(NS(=O)(=O)c2ccc(F)c(F)c2)c(OC)n1 | 11.6%
77 | COC(=O)N1CCN(c2ncnc3nc(C)cc(C)c23)CC1 | 20%
78 | CC(C)Nc1cccc(CC2CCN(S(C)(=O)=O)CC2)n1 | 41.2%
79 | CC1=C(C#N)C(=O)NC(=O)/C1=C\c1c(C)[nH]n(-c2ccc(Cl)cc2)c1=O | 11.5%
80 | COc1ccc(C(C)N2CCC(NS(C)(=O)=O)CC2)cc1Cl (stereo not given) | 57.3%
81 | CN1CCOC(CN(C(=O)CCc2cnn(C)c2)c2nccs2)C1 (stereo not given) | 62.6%
82 | CCOCCN(C)C(=O)Nc1cccc2c1CCN(CC)C2 | 3.48%
83 | CO[C@H]1CC[C@H]2[C@H]1OCCN2C(=O)CCOc1ccccc1 | 14%
84 | Cn1cc(CN(Cc2ccccc2)Cc2ccccn2)cn1 | 1.62%
85 | CC(O)c1cn(Cc2ccc(Cl)cc2Cl)nn1 (stereo not given) | 7.92%
86 | COCCNC(=O)[C@H]1CN(Cc2sccc2C)C[C@H]2OCC[C@@H]12 | -4.88%
87 | NCCC1CN(Cc2cnc3c(-c4ccccc4)cnn3c2)CCO1 (stereo not given) | 40.7%
88 | CC(C)(C)c1n[nH]c(C2CN(C(=O)C3=COCCC3)CCO2)n1 (stereo not given) | 40.2%

Row | SMILES | INHIBITION
89 | O=C(CCOc1ccccc1F)N1CCOCC1 | 48.2%
90 | Cc1ccc(OC2(C(=O)O)CCN(C(=O)CCc3ccco3)CC2)cn1 | 34.4%
91 | Cc1ccc(N2C[C@@H]3CN(C(=O)c4ccccc4)CCO[C@@H]3C2)nn1 | 51.2%
92 | COc1ccccc1CC(=O)NS(=O)(=O)c1ccc(NC(C)=O)cc1 | -14%
93 | CCS(=O)(=O)N1CCC(NC(=O)c2cc(C(C)C)ccc2O)CC1 | -7.1%
94 | CC(C)Cc1cc(NC(=O)c2ccc3[nH]nnc3c2)n(C)n1 | 1.45%
95 | CN1CCN(c2ccc(NCc3ccc([S+](C)[O-])cc3)cn2)CC1 (stereo not given) | 47.4%
96 | Cn1ccc2ccc(C(=O)N3CCN(C(=O)N4CCOCC4)CC3)cc21 | 40.1%
97 | COc1ccccc1CC(C)(C)C(=O)NCC(=O)Nc1cccnc1 | 56.6%
98 | NC(=O)c1ccnc(N2CCCC(CO)(Cc3ccccc3)C2)c1 (stereo not given) | 10.1%
99 | CCOc1ccc(Cl)c(C(=O)N2CCN(c3cnccn3)CC2)n1 | 52.7%
100 | Cc1cccc(OCC(=O)N(Cc2ccncc2)C2CC2)c1 | 31.3%
101 | O=C(NCc1cccs1)[C@H]1CO[C@H]2CCN(C3CCCC3)C[C@H]2C1 | 17.7%
102 | CNS(=O)(=O)Cc1ccc(CNc2cncc(-n3cccn3)n2)cc1 | 44.2%
103 | C[C@H]1CN(C(=O)c2ccc[nH]2)C[C@@]12CCN(c1ccsc1)C2=O | 18.3%
104 | CO[C@H]1CCN(c2nnc(C)s2)C[C@@H]1Cc1ccccc1 | -13.7%
105 | O=C(c1cscn1)N1CCC(O)(Cn2ccc3ccncc32)CC1 | 17.1%
106 | CC(=O)c1ccc(C(=O)N2C[C@@H](CN3CCCC3)[C@@H](CO)C2)cc1 | 32.5%
107 | COc1cccc2c1CCCCN2C(=O)c1oc(C)nc1C | 53.7%
108 | COCCN1CCC(CNC(=O)Nc2ccc(-c3ccccc3)cc2)C1 (stereo not given) | 42.5%
109 | O=C(CCC(=O)Nc1nnc(C2CCCCC2)s1)NCC1CCCO1 (stereo not given) | 18.4%
110 | CN(C)c1nc(N2CCCC2)nc2c1CCN(C(=O)c1ccco1)CC2 | 28.2%
